tested on: VDR:RXRa (NR concentration 270 nM, RXRa partner concentration 90 nM); experiment: PBM binding z-score (relative to random genomic background probes); higher = stronger binding; sequences stand for … in GC…GCGATTGACAGCGTAGAATGAAGG
Method: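 Protein-binding microarray (Agilent 4x180K custom design, double-stranded 60-nt probes: 5' GC cap, 34-nt variable region, 24-nt constant primer region; full probe sequence given). Purified or IVT nuclear receptor:RXRα heterodimers (3:1 NR:RXRα, mostly 270:90 nM) or homodimers were incubated for 1 h in PBS with 2% milk and no ligand, then detected with Alexa488 antibodies. Fluorescence from o1-orientation probes (~5 replicates averaged) was converted to z-scores against 500 random hg19 background probes. Variable regions are seed direct-repeat (DR0–DR5) sites, all their single-nucleotide variants and half-site ablations.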

Row | Sequence | PBM binding z-score
1 | CAAACTAGGTCATGAAAGGTCAAAGTCGAATGAC | 6.73
2 | TCATATAGGTAAACAGGTGAAAGCCCGTAAGTTA | 1.15
3 | CGTCCAAGGTCAGAGAGGTCAATGAATGCCGAGT | 7.79
4 | CCTTACGGGTCACTCCAGGTTATCGCATCGGAGT | 4.2
5 | CCAACTAGGTCAAGAGGTCAAAGTCCGCTTCCCG | 6.1
6 | CGACCTAGGTCAGAACAGGACAGTGAAGGATGAT | 1.05
7 | ATTCAAAGTTCAGGACGAGGTAACGTAAAGCACG | 3.14
8 | AATACAGGGTCATCGTAGGCTAGAGTACGCACAG | 5.2
9 | GCGACTGGGGAATCAGCAGGTTACCATAACTTAA | -0.497
10 | TCTTGTAGATCAAAGGTTAATAAAGCCGAAGCCT | 1.55
11 | GCTAGCAGGCCACTTGGGTCACTCAATGACGGGC | 0.83
12 | CCTACTGGGCCACGAAAGGTCATTGATTCAGTGA | 4.21
13 | TGTTGTAGATCAACAGGAGGTTAAGAAAGATCGA | 0.37
14 | AGAACGAGGGCACGCTGAGTTGAAAGCAGAGTAG | 2.29
15 | CCTAGCAGGCAAGGGTCACTCAAGCATTTCGCTT | 2.81
16 | TTACCAAAGTGAAGGTCGTTGATCCCTCTGTAGA | 0.954
17 | ATACCAAGGTGATTGTGAGGTCGTTGATACTAAC | 3.53
18 | CCTACTGGGCCATTCAGAGGTCATTCATCATATG | 4.26
19 | CTGACTGGGGCAGAAAGGTTACCATACCATCCGG | 1.36
20 | TTACCAAGGTGAGCTGAGGGCGTTGATCCAACTC | 1.89

Row | Sequence | PBM binding z-score
21 | CCTGCTACGTCATGGTCAGCTAATCTACAGTATG | -0.408
22 | GCTTGTAGATCAAGGTTTAGAAAGACTAAGCTAA | -0.245
23 | TCTTGTAGAACAAGCAGGTTAAGAAAGCCTGAGT | 0.279
24 | GTACGAAGGTGAATAGGTCGTTGATGAGTAGGCG | 0.73
25 | AATACAGGGTCATCGTTGGCCAGAGTACGCACAG | 5.13
26 | TCTGCGAGGTCAACGATGGTCAGCTAATCTGCTA | 5.38
27 | AGAACGAGGGCACGCTGAGTTGATATCAGAGTAG | 2.02
28 | CCTATTAGTTGACCATAAGGGCAAACGAAGCTCG | 0.834
29 | CGTCCGAGGTCAGAGAGGTCAGTGAATGCCGAGT | 7.89
30 | CCTACTGGACCAAAGGTCATTGATTCCAATGCTC | 5
31 | GCTAGCAGGCCATTTGGGTCACTCAATGACGGGC | 0.933
32 | GCTGCTAGGTCAGGTTGGTCAGCTATCGGGTACG | 0.576
33 | CGAACTAGGGCAAGGACAGTGAATCTCCGCACGC | -0.473
34 | ATATGTCGGTTAAGGGTCATTCAGGTTGGTTCGC | 5.48
35 | CAAACTAGGTCACCGGAAGGTCGAAGTCCGCATG | 4.47
36 | CCGACTGGGGCAAGGTTATCATAACGCACAGCCA | 0.0882
37 | TTACTAAGGTGAAGGTCGTTGATCCCTCTGTAGA | 1.73
38 | TCGAGTAGGTTACCAAAGGGGCATTCAGCTTTCT | 0.89
39 | CAGCCTGGGTCAGGGCCAGTATAGGAGGAACGTT | 0.152
40 | ATCTCTAGATAACAAGTTCAGTGAAAGAGAGGAC | 1.45
